# Compounds with a hit are over-represented: about 2.3% of the library has one in this group of screens.
# MBD2 inh: blocks human MBD2 binding to methylated DNA. Q9UBB5. TR-FRET, MBD2 binding to methylated oligonucleotide. inhibition, % at 4.4 µM. actives 0.31% (n = 370,000). AID 686964; in the data active means inhibition above about 13%
# PLC-gamma1 inh: blocks human PLC-gamma1 enzyme activity; AID 720700; inhibition, % at 12.2 µM; purified PLC-gamma1, fluorogenic substrate, fluorescence; actives 0.84% (n = 370,000); in the data active means inhibition above about 9.5%
# UHRF1 MBD2 ctr: blocks human UHRF1 binding to methylated DNA | AID 687016 | Q96T88 | UHRF1 binding to methylated oligo, TR-FRET | inhibition, % at 4.4 µM | actives 0.75% (n = 370,000); in the data active means inhibition above about 21%;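 further: UHRF1 SRA domain binding a hemimethylated CpG hairpin DNA probe; 0% = median of test compound wells and 100% = reference inhibitor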
# LEDGF integ inh: blocks HIV-1 LEDGF/p75-dependent DNA integration | TR-FRET IN-LEDGF/p75 DNA integration, Eu/Cy5 | inhibition, % at 3.7 µM | actives 0.64% (n = 370,000) | AID 743269;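 active means inhibition above the screen-wide mean plus 3 SD, cut at about 13% in these data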;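 further: signal is the Cy5 over europium emission ratio at 671 and 618 nm; 0% = plate median of compound wells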
# PLC-beta3 inh: blocks human PLC-beta3 enzyme activity; Q01970; Purified PLC-beta3, fluorogenic substrate, fluorescence; inhibition, % at 12.2 µM; actives 0.18% (n = 370,000); AID 720704;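 further: 0% = median of compound wells on plate and 100% = full blocker control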
# PLCg1 ctr: counter-screen for PLC-beta3 inhibitors: inhibitors of human PLC-gamma1; purified PLC-gamma1, fluorogenic substrate, fluorescence; AID 743258; inhibition, % at 12.3 µM; shares compounds with PLC-gamma1 inh; actives 3.1% (n = 3,300); in the data active means inhibition above about 9.5%
# PLCb3 confirm: confirmation of human PLC-beta3 inhibitors. shares compounds with PLC-gamma1 inh. purified PLC-beta3, fluorogenic substrate fluorescence. inhibition, % at 12.3 µM. actives 1% (n = 3,300). AID 743261
# Active calls of the source: *; x = not tested or not shown. Unless noted, no stated cut-off is given here; in the data, active means inhibition above about 11%; inactive means the rest.
SMILES,MBD2 inh,PLC-gamma1 inh,UHRF1 MBD2 ctr,LEDGF integ inh,PLC-beta3 inh,PLCg1 ctr,PLCb3 confirm
COc1ccc(C(=O)Oc2ccc(C(C)=O)cc2)c(OC)c1,7,10*,6,-3,1,-4,-3
Nn1c(SCC(=O)N2c3ccccc3Sc3ccc(Cl)cc32)nnc1-c1cc(-c2ccc(F)cc2)n[nH]1,0,-4,3,6,-13,x,x
CC(C)c1ccccc1NC(=O)Nc1ccc2c(c1)OCO2,-4,12*,1,3,3,9.7*,2
COC(=O)C1=C(C)N(Cc2cccc(C(F)(F)F)c2)C(=NCc2ccc(C(F)(F)F)cc2)NC1c1ccc(C(F)(F)F)cc1 (centres undefined),-2,13*,3,1,8,5,5
Cc1c(NC(=O)C2CCCN(S(=O)(=O)c3ccccc3[N+](=O)[O-])C2)c(=O)n(-c2ccccc2)n1C (centres undefined),-1,4,2,2,3,x,x
Cc1cc(C)c2c(c1)/C(=N/NS(=O)(=O)c1ccccc1)CCC2,1,0,7,1,11*,3,-1
CN(C)/C=C1/N=C(c2ccccc2)OC1=O,1,10*,-2,3,10,4,10
CN(CC#CC1=CCCCC1)/C(N)=N/C(=O)OCc1ccccc1,-4,2,0,-1,2,x,x
CC1=C(C(=O)OC(C)C)C(c2cccc([N+](=O)[O-])c2)n2c(cc(=O)[nH]c2=S)N1 (centres undefined),-3,9.7*,-3,3,3,-2,0
CC(Oc1ccc(Cl)cc1Cl)C(=O)Nc1ccc(O)cc1 (centres undefined),0,16*,2,2,5,-8,-6
COC(=O)c1ccc2nc(-c3ccccc3)c(Cc3cccc(Cl)c3)n2c1,8,-66,15,-1,-99,x,x
COC(=O)n1c(=O)oc2ccc(S(=O)(=O)N3CCCCC3)cc21,-2,3,7,3,-28,x,x
O=C(CN1C(=O)CCSc2ccccc21)Nc1ccc(F)cc1F,4,-1,2,-5,0,x,x
CCOc1ncnc2c1sc1nc3c(cc12)COC(C)(C)C3,0,10*,7,2,2,-4,-1
Cc1ccc(CN[C@@H]2CC[C@@]34CCCN3C(=O)CCC[C@H]4C2)cc1,-6,4,-2,0,4,x,x
Cc1ccc(NCc2ccccc2F)cc1,0,0,-1,0,1,x,x
CN(C(=O)c1cccnc1)c1nc(-c2ccccc2)cs1,-4,9.7*,-1,1,7,-8,-6
Cc1ccccc1CN1CCCCC(NC(=O)c2cccc(F)c2)C1=O (centres undefined),0,-2,0,-3,0,x,x
Cc1ccc(NCc2nnc(SCC(=O)Nc3cc(C)on3)n2C)cc1,6,-4,2,-3,2,x,x
O=C(NCCC1=CCCCC1)c1ccc2c(c1)N(Cc1ccccc1)C(=O)CS2,3,11*,6,5,9,-1,-7
O=C(c1cscn1)N1CCC(Oc2cccnc2)CC1,-1,-1,0,-3,2,x,x
Cc1ccc(C(=O)Cn2c(C(=O)OCCO)cc3ccccc32)cc1,-5,11*,1,6,-2,-9,-6
CC(=O)/C(=C/c1ccccc1)C(=O)Nc1ccccc1C,-4,4,-4,2,3,x,x
O=C(COC(=O)c1cccs1)NCc1ccc2c(c1)OCO2,-10,10*,1,1,2,-6,-3
O=C(CCN1C(=O)/C(=C\c2ccco2)SC1=S)Nc1ccc(C(=O)O)c(O)c1,9,37*,62*,70*,-7,14*,-25
SMILES,MBD2 inh,PLC-gamma1 inh,UHRF1 MBD2 ctr,LEDGF integ inh,PLC-beta3 inh,PLCg1 ctr,PLCb3 confirm
Cc1cc(NC(=O)c2ccc3c(c2)OCO3)ccc1NC(=O)c1ccccc1,3,4,3,-8,12*,-6,15*
CCOC(=O)C1(CCc2ccccc2)CCN(Cc2ccccn2)CC1,-5,9.9*,7,10,1,-7,-1
CC(C)OC(=O)c1ccc(N2CCN(c3ccc(F)cc3)CC2)nc1,-1,6,1,2,-6,x,x
O=C(CCCOc1ccccc1)Nc1nccs1,2,-1,1,-1,1,x,x
CCOc1ccc(/C=N/Nc2ccc(C(F)(F)F)cc2[N+](=O)[O-])cc1O,-2,3,-1,1,-1,x,x
O=S(=O)(/N=C(/Nc1ccccc1)C(F)(F)F)c1ccccc1,-3,9.6*,4,4,5,-5,0
COC(=O)[C@]12C[C@H](CC(=O)NCCc3ccccc3OC)C(=O)N(CCc3ccc(OC)c(OC)c3)C1=C[C@H](COCc1ccccc1)O[C@@H]2C,-7,13*,3,5,6,-4,-1
c1ccc(-n2c(SCc3cccc4ccccc34)nnc2-c2ccccn2)cc1,1,3,-1,-1,-2,x,x
Cc1cccc(-c2cccc3c4c([nH]c23)[C@@H]2C[C@H](N(C)C(=O)c3cccc(Cl)c3)[C@H]([C@H](C)O)CN2CC4)c1,0,-39,4,0,-60,x,x
CCn1c(N2CCC(C)CC2)nc2c1c(=O)n(C)c(=O)n2C,5,12*,2,-5,-2,0,1
COc1ccc(-c2ncn(CCC#N)c2[N+](=O)[O-])cc1,3,1,-4,-2,0,x,x
CC(C)C[C@H](NC(=O)c1nc[nH]c1C(=O)NCC(=O)OC(C)(C)C)C(=O)OCc1ccccc1,1,9.9*,8,1,-4,1,-5
CCn1c(NC(=O)c2ccccc2)nc2ccccc21,4,-5,0,7,-13,x,x
CCCCN1CC(=O)N2[C@H](C[C@@]3(C)c4ccccc4N(S(=O)(=O)c4ccccc4)[C@@H]23)C1=O,-2,-3,6,-3,2,x,x
COC(=O)c1ccc(NC(=O)CN2CCN(c3ccccc3)CC2)cc1,0,12*,3,-5,-7,-8,-7
Cc1cc(C)nc(Nc2nc(C(N)CCc3ccccc3)cs2)n1 (centres undefined),-7,14*,1,3,11*,-6,-14
COC(=O)c1cn(C)c2ccc(S(=O)(=O)N(C)C3CCCCC3)cc2c1=O,3,11*,2,-1,8,1,2
Cc1ccc2nc(NC(=O)CN3C(=O)NC4(CCCCC4)C3=O)sc2c1,0,12*,2,3,0,0,1
CN(CCC#N)C(=O)COC(=O)/C=C/c1cccs1,7,7,4,-7,3,x,x
O=Cc1cc(N=Nc2cccc(C(=O)O)c2)ccc1O,0,14*,11,1,1,29*,1
